Consider eight compounds from PubChem BioAssay (Tox21).

A number with no mark means an inactive call. Results filed as inconclusive are left out. Active and inactive are the calls of the source. Unless noted, calls follow the shape of the dose curve; as a rule, active = well fitted curve in the direction sought with a large enough effect in the repeat runs; inconclusive = weak or mixed curves; inactive = no such curve, though single readings can be large; an effect the other way counts as inactive or inconclusive.

Test [1] can be described thus: qHTS assay to identify small molecule agonists of the sonic hedgehog signaling (Shh) pathway (AID 1259368; calls by dose curve;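 also: NIH/3T3-derived 3T3Gli1-Luc cells carrying a stable Gli1-driven firefly luciferase reporter; series mostly up to about 92 µM; nearly all actives have a fitted effect of over 15% in size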). In outline:
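Cells of a mouse NIH/3T3 clone stably expressing luciferase under the Gli1 transcriptional response element are exposed to test chemicals for 24 hr at 37 C. Pathway activation is detected as a rise in luminescence.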
Background: qHTS replaces the single test concentration by a dilution series.

A short description of test [2]: qHTS assay to identify small molecule antagonists of the sonic hedgehog signaling (Shh) pathway (AID 1259369; calls by dose curve; also: nearly all actives have a fitted effect of over 45% in size; also: potency is read from the fitted curve at half-maximal effect). In outline:
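Cells are plated and held 4hr at 37 C, compounds (DMSO) are pinned in, conditioned medium is added to stimulate the pathway, and after 24hr luciferase reagent is added for 30min before luminescence is read.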

The target of test [3] is Estrogen receptor beta (Homo sapiens) (UniProt Q92731). The test is described as follows: qHTS assay to identify small molecule antagonists of the estrogen receptor beta (ER-beta) signaling pathway (AID 1259378; active = well fitted inhibition curve with a large enough effect in the signal ratio in the repeat runs, not every such curve was filed as active; the % refers to the signal ratio). In outline: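 ER-beta-UAS-bla HEK293T cells in 2% charcoal-stripped FBS medium treated with compound plus 1nM final 17-beta-estradiol for 16 hr at 37C. Beta-lactamase reporter read by FRET substrate fluorescence after 2 hours at room temperature.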

Test [4] in a line: qHTS assay to identify small molecule agonists of the androgen receptor (AR) signaling pathway in the presence of an antagonist - cell viability counter screen (AID 1259379).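 Also: MDA-kb2 human breast cancer cells carrying an MMTV luciferase reporter; series mostly up to about 92 µM; nearly all actives have a fitted effect of over 25% in size.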 In a few lines: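 Cytotoxicity is assessed by CellTiter-Fluor in MDA-kb2 cells carrying an MMTV-driven luciferase reporter. Cells receive 3.0uM nilutamide plus compounds at 15 concentrations and incubate 16 hr at 37C without CO2 before fluorescence reading.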

The target in test [5] is Androgen receptor (Homo sapiens) (UniProt P10275). The test is described as follows: qHTS assay to identify small molecule agonists of the androgen receptor (AR) signaling pathway in the presence of an antagonist (AID 1259381; calls by dose curve; also: nearly all actives have a fitted effect of over 15% in size). In outline: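 Agonist-mode confirmation screen: human MDA-kb2 cells stably expressing luciferase under an MMTV promoter bearing AR and GR response elements, co-treated with 3.0uM nilutamide (final). Luminescence measured after 16hr compound incubation.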

The nature of test [6]: qHTS assay to identify small molecule antagonists of the estrogen receptor beta (ER-beta) signaling pathway - cell viability counter screen (AID 1259382). Also: series mostly up to about 92 µM; nearly all actives have a fitted effect of over 55% in size. In a few lines: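 Cytotoxicity counter screen multiplexed with the beta-lactamase antagonist assay: GripTite HEK293T ER-beta-bla cells were treated 16 hr with test chemicals in the presence of 1nM 17-beta-estradiol, and viability was measured by CellTiter-Glo.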

A short description of test [7]: qHTS assay to identify small molecule agonists of the estrogen receptor alpha (ER-alpha) signaling pathway in the presence of an antagonist - cell viability counter screen (AID 1259386).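 Also: series mostly up to about 92 µM; cells exposed to compounds for 22 h at 37 °C before the viability read; nearly all actives have a fitted effect of over 30% in size.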 In outline:
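Cytotoxicity was measured in parallel with the ERE-luciferase agonist screen, in the same wells. The cells were VM7Luc4E2, which endogenously express ER-alpha, and treatment was with compounds plus 10.0nM ICI-182,780 for 22hr.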

The target in test [8] is Progesterone receptor (Homo sapiens) (UniProt P06401). The test is described as follows: qHTS assay to identify small molecule agonists of the progesterone receptor (PR) signaling pathway (AID 1346784; calls by dose curve; also: nearly all actives have a fitted effect of over 30% in size). In outline: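 HEK 293T PR-UAS-bla reporter cells, 2% charcoal-stripped FBS; 6 hr settle at 37C/5% CO2, compound (DMSO) 16 hr, LiveBLAzer B/G FRET substrate 2 hr RT, fluorescence intensity read.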

The target is the same in test [9]. The test is described as follows: qHTS assay to identify small molecule antagonists of the progesterone receptor (PR) signaling pathway (AID 1346795; active = well fitted inhibition curve with a large enough effect in the signal ratio in the repeat runs, not every such curve was filed as active; the % refers to the signal ratio; also: potency is read from the fitted curve at half-maximal effect). In a few lines:
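Beta-lactamase reporter, HEK293T PR-UAS-bla line; 2% charcoal-stripped FBS; 6 hr pre-incubation, 37C/5% CO2. Compound + R5020 1 nM final, 16 hr. LiveBLAzer B/G FRET substrate, 2 hr RT; fluorescence intensity read.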

Test [10] is described as follows: qHTS assay to identify small molecule antagonists of the progesterone receptor (PR) signaling pathway - cell viability counter screen (AID 1346798). Also: series mostly up to about 92 µM; nearly all actives have a fitted effect of over 50% in size. In a few lines: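 Luminescence readout (CellTiter-Glo, 30 min, RT) of viability in PR-UAS-bla HEK293T cells exposed to compound and R5020 agonist for 16 hr at 37C, 5% CO2; run in the same wells as the beta-lactamase reporter read.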

The nature of test [11]: qHTS assay to identify small molecule agonists of the progesterone receptor (PR) signaling pathway - cell viability counter screen (AID 1346799; calls by dose curve; also: nearly all actives have a fitted effect of over 45% in size). In outline:
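HEK293T PR-UAS-bla, 3,000 cells/well, 2% charcoal-stripped FBS; 6 h settle, compound 16 h at 37C/5% CO2; LiveBLAzer 2 h RT, then CellTiter-Glo 30 min RT, luminescence read.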

Test [12] is described as follows: qHTS assay to identify small molecule antagonists of the TGF-beta/Smad signaling pathway - cell viability counter screen (AID 1346824). Also: nearly all actives have a fitted effect of over 50% in size. In a few lines:
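SBE-bla HEK 293T cells, incubated overnight, then compound plus 0.25 ng/mL TGF-beta1 (stock added) for 5 hr at 37 C. Viability was read in the same wells by CellTiter-Glo luminescence after 30 min at room temperature.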

A short description of test [13]: qHTS assay to identify small molecule agonists of the TGF-beta/Smad signaling pathway - cell viability counter screen (AID 1346829). Also: top concentration of the series differs between compounds; nearly all actives have a fitted effect of over 45% in size. In a few lines: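 Compound-treated SBE-bla HEK 293T cells (5 hr, 37 C) were assessed for viability with CellTiter-Glo in parallel with the reporter read.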
The nature of test [14]: qHTS assay to identify small molecule agonists of the TGF-beta/Smad signaling pathway (AID 1346859; active = well fitted activation curve with a large enough effect in the signal ratio in the repeat runs, not every such curve was filed as active; the % refers to the signal ratio; also: series mostly up to about 77 µM). In a few lines: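 Read-out: fluorescence at 460 and 530 nm (405 nm excitation) after a 2 hr room-temperature incubation with beta-lactamase FRET substrate. SBE-bla HEK 293T cells had been treated with test compounds for 5 hr at 37 C.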
For test [15], the target named is Thyrotropin-releasing hormone receptor (Homo sapiens) (UniProt P34981). The test is described as follows: qHTS assay to identify small molecule antagonists of the thyrotropin-releasing hormone receptor (TRHR) signaling pathway (AID 1346877; active = well fitted inhibition curve with a large enough effect in the repeat runs, not every such curve was filed as active; also: series mostly up to about 51 µM). In outline: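 Antagonism is measured as suppression of the calcium response to 1 nM TRH in TRHR-HEK293 cells that have been dye-loaded for 2 h at 37 °C after overnight plating. Each compound is tested at 15 concentrations in triplicate.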

Test [16] addresses Estrogen receptor (Homo sapiens) (UniProt P03372). The test is described as follows: qHTS assay to identify small molecule agonists of the estrogen receptor alpha (ER-alpha) signaling pathway in the presence of an antagonist (AID 1259383; calls by dose curve; also: top concentration of the series differs between compounds; nearly all actives have a fitted effect of over 15% in size). In a few lines: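 Agonist-mode confirmation in the presence of the ER antagonist ICI-182,780 at 10.0nM final. Breast-derived VM7Luc4E2 reporter cells were exposed to compounds for 22hr, and ERE-driven luciferase was quantified by luminescence.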

Test [17] in a line: qHTS assay to identify small molecule agonists of the estrogen receptor beta (ER-beta) signaling pathway - cell viability counter screen (AID 1259380). Also: nearly all actives have a fitted effect of over 30% in size. In outline: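 Cytotoxicity is measured in parallel with the reporter screen: after 16 hr compound exposure at 37C and a 2 hr LiveBLAzer step, CellTiter-Glo is added to the same ER-beta-UAS-bla HEK293T wells and luminescence read after 30 min.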

Test [18] is described as follows: qHTS assay to identify small molecule agonists or antagonists of the thyroid stimulating hormone receptor (TSHR) signaling pathway - wild type cell line counter screen (AID 1259384; calls by dose curve). In outline: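 Wild-type Hek293 cells, 800/well, 18 h at 37C, then compound with Ro20-1724 for 30 min RT. cAMP by HTRF (cAMP-d2/anti-cAMP cryptate), 1 h RT, fluorescence read. 15 concentrations, triplicates.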

The target of test [19] is Thyrotropin receptor (Homo sapiens) (UniProt P16473). The test is described as follows: qHTS assay to identify small molecule antagonists of the thyroid stimulating hormone receptor (TSHR) signaling pathway (AID 1259385; calls by dose curve; also: nearly all actives have a fitted effect of over 20% in size). In a few lines: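 TSHR-HEK293 cells (800/well) plated 18 h, then compounds with Ro20-1724 and TSH at 1.5 ng/mL final, 30 min at room temperature. cAMP quantified by HTRF (cAMP-d2/anti-cAMP-cryptate, 1 h); 15 concentrations in triplicate.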
% is scaled to controls: 0 for no effect and ±100 for the full control effect.

Estrogen receptor (Homo sapiens), sequence (P03372 whole entry, looked up): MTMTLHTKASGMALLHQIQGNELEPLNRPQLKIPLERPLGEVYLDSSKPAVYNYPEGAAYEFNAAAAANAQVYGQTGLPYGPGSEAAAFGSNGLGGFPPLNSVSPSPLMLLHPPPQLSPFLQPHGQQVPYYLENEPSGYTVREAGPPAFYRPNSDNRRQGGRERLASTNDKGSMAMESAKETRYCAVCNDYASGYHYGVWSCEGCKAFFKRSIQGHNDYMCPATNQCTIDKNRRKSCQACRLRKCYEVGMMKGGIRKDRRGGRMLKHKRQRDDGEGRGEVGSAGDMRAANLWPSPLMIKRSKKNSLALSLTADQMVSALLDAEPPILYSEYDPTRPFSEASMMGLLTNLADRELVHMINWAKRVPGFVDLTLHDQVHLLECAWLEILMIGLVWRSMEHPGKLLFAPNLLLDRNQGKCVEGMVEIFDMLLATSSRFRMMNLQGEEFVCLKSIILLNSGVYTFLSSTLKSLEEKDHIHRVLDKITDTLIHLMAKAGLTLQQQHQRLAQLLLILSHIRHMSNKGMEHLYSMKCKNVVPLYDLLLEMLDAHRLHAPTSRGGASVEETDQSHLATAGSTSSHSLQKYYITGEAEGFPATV
Thyrotropin receptor (Homo sapiens), sequence (P16473 whole entry, looked up): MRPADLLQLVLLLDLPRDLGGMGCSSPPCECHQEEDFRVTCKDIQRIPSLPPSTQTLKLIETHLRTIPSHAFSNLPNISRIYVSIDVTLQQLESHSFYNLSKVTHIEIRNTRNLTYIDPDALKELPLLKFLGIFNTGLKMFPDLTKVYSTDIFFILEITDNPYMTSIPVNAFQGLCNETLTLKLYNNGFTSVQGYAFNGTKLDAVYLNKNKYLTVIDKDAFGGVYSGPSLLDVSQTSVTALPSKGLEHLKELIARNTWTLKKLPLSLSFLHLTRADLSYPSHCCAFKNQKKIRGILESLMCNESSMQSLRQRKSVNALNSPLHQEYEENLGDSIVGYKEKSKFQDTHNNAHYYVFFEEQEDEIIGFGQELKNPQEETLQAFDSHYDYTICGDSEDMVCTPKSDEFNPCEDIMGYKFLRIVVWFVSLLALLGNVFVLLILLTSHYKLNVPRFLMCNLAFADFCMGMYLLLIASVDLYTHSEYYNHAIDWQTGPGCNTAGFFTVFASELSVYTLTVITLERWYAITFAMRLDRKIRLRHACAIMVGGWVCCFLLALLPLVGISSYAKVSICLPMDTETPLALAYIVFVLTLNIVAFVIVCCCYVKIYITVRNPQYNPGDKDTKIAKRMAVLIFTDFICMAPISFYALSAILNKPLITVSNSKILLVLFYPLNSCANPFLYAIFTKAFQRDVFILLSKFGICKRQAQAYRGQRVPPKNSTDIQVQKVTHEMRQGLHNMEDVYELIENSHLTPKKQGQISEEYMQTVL
Progesterone receptor (Homo sapiens), sequence (P06401 whole entry, looked up): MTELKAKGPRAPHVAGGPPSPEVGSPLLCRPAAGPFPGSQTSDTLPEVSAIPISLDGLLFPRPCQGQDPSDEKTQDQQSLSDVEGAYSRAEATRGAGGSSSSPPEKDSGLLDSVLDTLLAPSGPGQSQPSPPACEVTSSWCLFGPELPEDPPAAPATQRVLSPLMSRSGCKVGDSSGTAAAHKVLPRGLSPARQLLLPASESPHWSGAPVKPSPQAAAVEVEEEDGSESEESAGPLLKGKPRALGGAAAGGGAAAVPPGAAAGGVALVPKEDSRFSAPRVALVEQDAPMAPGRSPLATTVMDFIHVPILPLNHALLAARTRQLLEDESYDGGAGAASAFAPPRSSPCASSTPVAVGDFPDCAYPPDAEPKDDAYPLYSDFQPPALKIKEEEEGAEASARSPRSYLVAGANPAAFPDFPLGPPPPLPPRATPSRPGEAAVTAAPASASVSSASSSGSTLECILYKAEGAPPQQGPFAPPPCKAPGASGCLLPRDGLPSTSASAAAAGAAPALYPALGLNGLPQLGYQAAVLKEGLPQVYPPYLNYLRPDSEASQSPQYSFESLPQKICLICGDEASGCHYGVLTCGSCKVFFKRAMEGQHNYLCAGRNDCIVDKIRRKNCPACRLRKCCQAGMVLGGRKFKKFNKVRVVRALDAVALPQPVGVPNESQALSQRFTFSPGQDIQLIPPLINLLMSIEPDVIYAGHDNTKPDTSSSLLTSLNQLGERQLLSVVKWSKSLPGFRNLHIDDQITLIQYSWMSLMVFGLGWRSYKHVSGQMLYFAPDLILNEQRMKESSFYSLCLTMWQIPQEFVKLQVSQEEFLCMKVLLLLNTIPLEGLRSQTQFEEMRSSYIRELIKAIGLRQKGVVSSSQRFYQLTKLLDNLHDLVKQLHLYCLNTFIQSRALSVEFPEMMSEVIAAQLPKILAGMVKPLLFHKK
Thyrotropin-releasing hormone receptor (Homo sapiens), sequence (P34981 whole entry, looked up): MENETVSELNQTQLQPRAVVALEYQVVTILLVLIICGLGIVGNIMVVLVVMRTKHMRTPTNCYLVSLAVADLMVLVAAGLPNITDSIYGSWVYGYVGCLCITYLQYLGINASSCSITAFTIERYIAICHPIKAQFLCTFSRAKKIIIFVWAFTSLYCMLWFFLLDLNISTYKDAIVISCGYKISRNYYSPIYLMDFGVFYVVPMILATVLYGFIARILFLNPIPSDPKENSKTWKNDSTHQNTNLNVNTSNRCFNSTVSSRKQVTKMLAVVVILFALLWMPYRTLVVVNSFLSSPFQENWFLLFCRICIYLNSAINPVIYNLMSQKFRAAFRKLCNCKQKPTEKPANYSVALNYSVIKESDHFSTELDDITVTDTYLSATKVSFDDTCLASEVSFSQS
Androgen receptor (Homo sapiens), sequence (P10275 whole entry, looked up): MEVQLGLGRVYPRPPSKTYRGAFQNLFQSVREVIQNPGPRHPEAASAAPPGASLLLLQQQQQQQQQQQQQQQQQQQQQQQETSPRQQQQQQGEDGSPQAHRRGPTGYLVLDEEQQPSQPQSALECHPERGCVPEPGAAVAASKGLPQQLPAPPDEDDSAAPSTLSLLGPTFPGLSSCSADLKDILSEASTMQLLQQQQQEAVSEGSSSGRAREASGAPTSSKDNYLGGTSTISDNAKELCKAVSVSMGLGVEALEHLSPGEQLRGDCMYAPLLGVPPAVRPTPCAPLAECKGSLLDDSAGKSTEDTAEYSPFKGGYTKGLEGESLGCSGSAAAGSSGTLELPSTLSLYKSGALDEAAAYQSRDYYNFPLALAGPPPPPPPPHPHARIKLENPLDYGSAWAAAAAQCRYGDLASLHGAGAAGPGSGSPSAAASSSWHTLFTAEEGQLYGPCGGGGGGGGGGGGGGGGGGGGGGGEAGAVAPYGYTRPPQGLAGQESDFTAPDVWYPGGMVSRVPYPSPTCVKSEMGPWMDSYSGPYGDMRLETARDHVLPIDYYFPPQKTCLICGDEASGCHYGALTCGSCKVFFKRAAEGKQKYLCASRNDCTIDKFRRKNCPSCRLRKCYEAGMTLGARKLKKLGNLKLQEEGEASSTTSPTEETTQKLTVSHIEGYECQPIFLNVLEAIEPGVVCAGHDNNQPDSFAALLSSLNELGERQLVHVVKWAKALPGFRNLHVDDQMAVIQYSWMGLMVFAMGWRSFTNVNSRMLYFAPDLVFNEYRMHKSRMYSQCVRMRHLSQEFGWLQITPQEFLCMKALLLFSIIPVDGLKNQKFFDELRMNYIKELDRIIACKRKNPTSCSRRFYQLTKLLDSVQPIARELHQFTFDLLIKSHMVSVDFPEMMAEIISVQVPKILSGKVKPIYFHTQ
Estrogen receptor beta (Homo sapiens), sequence (Q92731 whole entry, looked up): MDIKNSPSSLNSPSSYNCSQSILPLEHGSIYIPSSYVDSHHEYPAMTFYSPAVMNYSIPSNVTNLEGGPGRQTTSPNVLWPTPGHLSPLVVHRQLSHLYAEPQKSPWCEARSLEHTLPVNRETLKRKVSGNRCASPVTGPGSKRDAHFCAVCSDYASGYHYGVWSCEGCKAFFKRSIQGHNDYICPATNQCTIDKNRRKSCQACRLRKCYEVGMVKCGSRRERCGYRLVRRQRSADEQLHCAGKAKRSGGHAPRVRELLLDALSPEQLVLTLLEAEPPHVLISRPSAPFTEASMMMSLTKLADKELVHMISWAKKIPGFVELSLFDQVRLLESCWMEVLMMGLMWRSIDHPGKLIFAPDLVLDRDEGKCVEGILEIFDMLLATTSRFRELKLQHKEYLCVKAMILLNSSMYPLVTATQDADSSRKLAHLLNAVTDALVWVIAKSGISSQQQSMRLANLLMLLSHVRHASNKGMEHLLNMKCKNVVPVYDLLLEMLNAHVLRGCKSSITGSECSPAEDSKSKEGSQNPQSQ

On to `NCC1CCCC(CN)C1` (stereo not given), for which the Potency result in [1], in test [2], in test [3], in [4], in [5] and in test [6] was “inactive” in each case. Moreover, the Potency entry in test [7], in [8], in [9], in test [10] and in test [11] was “inactive” in each case. Besides, the compound was called inactive in test [12], in test [13], in [14] and in test [15].
As to `[O]=[Bi]`, in test [1], the activity change was -0.104% [at 8.39 µM, hits give high values]. Besides, in test [2], the Potency was 1670 nM (active). The figures for the activity, negative = inhibition in test [3] and in test [15] were 1.25% [at 8.39 µM] and 3.48% [at 4.65 µM], respectively. The activity change, negative = cytotoxicity was 2.01% [at 8.39 µM] in [4]; -2.24% [at 8.39 µM] in [6]; -3.93% [at 8.39 µM] in test [7]; 0% [at 8.39 µM] in [11]; -9.02% [at 6.97 µM] in test [13]. Besides, the activation was 0.802% [at 8.39 µM] in test [16], 4.47% [at 8.39 µM] in test [8] and 2.8% [at 6.97 µM] in [14]. Also, the viability change, negative = cytotoxic in test [12] is -10.5% [at 6.97 µM].
In the case of `COc1cc2c(cc1OC)-c1cc(=Nc3c(C)cc(C)cc3C)n(C)c(=O)n1CC2`, the Potency entry in [1], in [4], in test [17], in test [5], in [6] and in test [16] was “inactive” throughout. Besides, the Potency entry in test [19], in test [7] and in test [8] was “inactive” throughout. For the same compound, the results for the Potency in [2] and in [9] were 596 nM (active) and 26600 nM (active), respectively. For the same compound, the call in test [18], in test [12], in test [13], in test [14] and in test [15] was inactive.
`CCCCC(CC)CNCC(CC)CCCC` (stereo not given): the Potency result in [1], in test [2], in test [4], in test [17], in test [6] and in test [19] was “inactive” each time. Moreover, the Potency entry in [7], in test [8], in [9], in [10] and in test [11] was “inactive” throughout. The outcome in test [18], in test [12], in [13], in [14] and in test [15] was inactive.
Regarding `O=C(C(=O)c1ccccc1)c1ccccc1`, the Potency entry in [1], in test [2], in [4], in [17], in test [6] and in [7] was “inactive” each time. In addition, the Potency result in [9], in [10] and in test [11] was “inactive” in each case. In addition, the call in test [12], in test [13], in [14] and in test [15] was inactive.
For the compound `O=C(O)c1cccnc1C(=O)O`, the Potency result in test [1], in [2], in test [4], in test [17], in test [6] and in test [16] was “inactive” throughout. In addition, the Potency entry in test [19], in [7], in test [8], in [9], in [10] and in test [11] was “inactive” throughout. Further, the call in [18], in [13] and in test [14] was inactive.
On to `COC(=O)c1cc(Cl)ccc1NS(=O)(=O)C(F)(F)F`, for which the Potency result in test [1], in test [2], in [4], in [17], in test [5] and in test [6] was “inactive” throughout. The Potency result in test [19], in test [7], in test [8], in test [9], in test [10] and in [11] was “inactive” in each case. The compound was classed as inactive in test [18], in test [12], in test [13], in [14] and in test [15].
`Nc1ccc(S(=O)(=O)O)c(N)c1`: the Potency result in [1], in test [2], in test [4], in test [17], in test [6] and in [16] was “inactive” in each case. Further, the Potency result in test [19], in test [7], in test [8], in [9], in test [10] and in test [11] was “inactive” throughout. For the same compound, the outcome in test [18], in test [13] and in test [14] was inactive.
